Measured values taken from PubChem BioAssay AID1865 (National Center for Advancing Translational Sciences (NCATS), 2009).
Values joined by “and” are separate entries in the source; they are usually repeats but may differ in a detail not shown here. Identical values can stand only once. Hit rate of the full screen: of about 280,000 compounds, about 540 (0.19%) were called active. Inconclusive results (about 2%) are left out. The call rests on the fitted dose curve; in most records, active means well fitted activation curve with a large enough effect; inconclusive means small, poorly fitted or top-dose-only effect; inactive means flat fitted curve, though single readings scatter. What follows is part of a selection rich in actives, with near analogues and random picks from the rest. A structure can be active in one record and inactive in another.

Assay: Quantitative High-Throughput Screen for Regulators of Epigenetic Control; further: nearly all actives have a fitted effect of over 60% in size; on GFP activation: % of control where 0% means no effect
Details: murine LDR cells, GFP reporter derepression, 30 h; series mostly up to 53.9 µM; GFP activation: at the top concentration
Source text: NIH Molecular Libraries Screening Centers Network [MLPCN] NIH Chemical Genomics Center [NCGC] MLSCN Grant: 1 X01 MH079860-01 Assay Provider: Elisabeth D. Martinez, University of Texas SW Medical Center NCGC Assay Overview: The Locus Derepression (LDR) assay detects the derepression or induction of a GFP reporter that is stably integrated in a genomic region of murine cells that is presumably silenced. Transcription of the GFP reporter is controlled by a CMV promoter, which normally is constitutively active. However, this cell line, termed LDR, was selected for lack of constitutive production of GFP. GFP production can be induced by incubating the cells with histone deacetylase or DNA methyltransferase inhibitors (Martinez et al., 2006). Compounds that derepress or induce this reporter locus are identified by enumerating GFP positive cells using a laser-scanning microplate cytometer (Auld et al., 2006). This assay was screened against the MLSMR earlier (AID 597; (Johnson et al., 2008) and has been rescreened here against the expanded collection.
NCGC Assay Protocol Summary: Three hundred LDR cells in 5 uL per well were dispensed into black, clear-bottom 1536-well plates. Twenty-three nL compound was transferred to the assay plate and cells were incubated 30 hours at 37 C. Medium was removed, cells were washed two times with PBS, and GFP-positive cells were enumerated as fluorescent objects between the sizes of 20 to 120 um width and depth using an Acumen Explorer. References Auld, DS, Johnson, RL, Zhang, YQ, Veith, H, Jadhav, A, Yasgar, A, Simeonov, A, Zheng, W, Martinez, ED, Westwick, JK, Austin, CP, Inglese, J (2006). Fluorescent protein-based cellular assays analyzed by laser-scanning microplate cytometry in 1536-well plate format. Methods Enzymol 414: 566-89. Johnson, RL, Huang, W, Jadhav, A, Austin, CP, Inglese, J, Martinez, ED (2008). A quantitative high-throughput screen identifies potential epigenetic modulators of gene expression. Anal Biochem 375: 237-48. Martinez, ED, Dull, AB, Beutler, JA, Hager, GL (2006). High-content fluorescence-based screening for epigenetic modulators. Methods Enzymol 414: 21-36.
Potency means the concentration at half of the fitted maximal effect.

SMILES	Potency	GFP activation
C[C@@]12CC[C@H]3[C@@H](CC[C@]4(O)C[C@H](O)CC[C@@]34C=O)[C@]1(O)CC[C@@H]2C1=CC(=O)OC1	–	4.11% [at 16.9 µM] (inactive)
N#CC(C#N)=Cc1cc(O)c(O)c([N+](=O)[O-])c1	inactive and 17.8 µM (active)	–
COc1cc(Cn2c(N)c(C(=O)NCc3ccco3)c3nc4ccccc4nc32)cc(OC)c1OC	–	1.22% (inactive)
NC[C@H](O)c1ccc(O)cc1	–	1.37% [at 16.9 µM] (inactive)
CC(C)(Cc1c[nH]c2ccc(Cl)cc12)NCCOc1ccccc1OCC1CC1	inactive	–
Fc1ccc(C(OCCN2CCN(C/C=C\c3ccccc3)CC2)c2ccc(F)cc2)cc1	–	3.24% (inactive)
CN[C@@H]1C[C@H]2O[C@@](C)([C@@H]1OC)n1c3ccccc3c3c4c(c5c6ccccc6n2c5c31)C(=O)NC4	inactive	–
CCCn1c(C(=O)c2ccccc2OC)nc2ccccc21	–	-2.57% (inactive)
C[C@]12CC[C@H](O)C[C@@H]1CC[C@H]1[C@H]2CC[C@]2(C)C(=O)CC[C@@H]12	inactive	–
COc1ccccc1-c1[se]c2ccccc2c1I	–	0.901% (inactive)
CC1=CC(=Cc2sc3ccccc3[n+]2C)C=C(C)O1	11.2 µM (active)	–
CCOc1ccc(CNC(=O)c2cccc(Nc3nc4ccccc4n4nnnc34)c2)cc1OC	20 µM (active)	–
CC(C)(O)c1[se]c2ccccc2c1I	–	3.15% (inactive)
CC(=O)c1c(O)c(C)c(O)c(Cc2c(O)c3c(c(C(=O)/C=C\c4ccccc4)c2O)OC(C)(C)C=C3)c1O	–	-2.7% (inactive)
CCCCCCCCc1[se]c2ccccc2c1Br	–	5.52% (inactive)
